SENP8 block-1: SENP8 protease inhibition. Q96LD8. purified SENP8, Z-RLRGG-aminoluciferin cleavage, luminescence. inhibition, % at 10 µM. 330,000 compounds, 1.2% hits. AID 2540; in the data active = inhibition above about 50%
HSP90 inh: HSP90 refolding inhibition in rabbit reticulocyte lysate; inhibition, % at 5.6 µM; luciferase refolding luminescence, 3 h; 290,000 compounds, 0.91% hits;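 active = inhibition above the screen-wide mean plus 3 SD, computed separately per campaign, cut at about 16% in these data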;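 note: 0% = DMSO wells and 100% = 60 µM geldanamycin wells; inhibitors lower the luminescence because luciferase stays unfolded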
SENP7 inh: inhibitors of human SENP7 protease; recombinant SENP7, Z-RLRGG-aminoluciferin luminescence, 40 min; 330,000 compounds, 1.5% hits; inhibition, % at 5 µM; AID 434973;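 active = inhibition above about 50% at the single test dose, limit read from the data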;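 note: plate controls were DMSO with enzyme for no effect and no enzyme buffer wells for full effect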
SENP8 block-2: inhibitors of human SENP8 protease | inhibition, % at 20 µM | Q96LD8 | recombinant SENP8, Nedd8 substrate fluorescence | 360,000 compounds, 0.64% hits; in the data active = inhibition mostly above about 40%, no sharp cut-off; inactive = mostly below about 27%
SENP6 inh: inhibitors of human SENP6 protease; 330,000 compounds, 1.8% hits; Q9GZR1; inhibition, % at 10 µM; Recombinant SENP6 catalytic domain, aminoluciferin luminescence;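 active = inhibition above about 50% at the single tested dose, limit read from the data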;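 note: plate controls were DMSO wells with enzyme for no effect and DMSO wells lacking enzyme for full effect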
Target sequence (Q9GZR1 628-1112 limits assumed): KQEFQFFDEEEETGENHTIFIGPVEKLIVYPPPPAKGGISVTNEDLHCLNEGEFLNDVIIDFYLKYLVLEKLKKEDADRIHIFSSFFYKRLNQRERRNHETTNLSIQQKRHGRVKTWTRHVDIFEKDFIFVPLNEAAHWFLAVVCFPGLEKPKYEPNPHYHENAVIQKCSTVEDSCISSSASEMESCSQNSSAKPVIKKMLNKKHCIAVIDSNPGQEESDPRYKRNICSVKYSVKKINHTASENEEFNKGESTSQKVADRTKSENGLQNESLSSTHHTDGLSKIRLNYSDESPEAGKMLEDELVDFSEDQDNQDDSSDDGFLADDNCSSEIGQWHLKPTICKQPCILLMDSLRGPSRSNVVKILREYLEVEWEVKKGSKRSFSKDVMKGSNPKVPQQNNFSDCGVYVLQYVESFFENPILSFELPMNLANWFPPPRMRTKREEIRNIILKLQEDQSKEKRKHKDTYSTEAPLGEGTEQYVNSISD
HSP90 inh confirm: confirmation of HSP90 inhibitors | shares compounds with HSP90 inh | rabbit reticulocyte lysate, luciferase refolding luminescence, 3 h | inhibition, % at 5.9 µM | 2,300 compounds, 64% hits; in the data active = inhibition above about 18%;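 note: 0% = vehicle wells and 100% = reference inhibitor wells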
FLuc counter: blocks native firefly luciferase in HSP90 counter-screen; purified native firefly luciferase, luminescence; inhibition, % at 5.9 µM; shares compounds with HSP90 inh; 2,300 compounds, 48% hits;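 active = inhibition above the mean inhibition of all tested sample wells plus 3 SD, cut at about 10% in these data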;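 note: 0% = DMSO with luciferase and 100% = wells lacking luciferase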
The depositor's hits bear a star; i = inactive; . = no result given. Rows were chosen to be rich in hits. Some 2.8% of all compounds tested hit in one or more screens of this group.

SMILES	SENP8 block-1	HSP90 inh	SENP7 inh	SENP8 block-2	SENP6 inh	HSP90 inh confirm	FLuc counter
Cc1cccc(NC(=O)COc2ccc(Br)cc2)n1	-3	-4	18	14	6	.	.
O=C(Nc1cccc(F)c1)Nc1cnccn1	-12	2	3	2	-3	.	.
C=CCNC(=S)N(Cc1ccccc1)Cc1ccccc1	0	-1	7	9	4	.	.
O=C(/C=C/c1ccc(Cl)c(Cl)c1)Nc1cccnc1	1	.	18	22	18	.	.
COc1ccc2c(c1)c(C(=O)CN1CCN(Cc3ccccc3)CC1)c(C)n2C	-3	28*	-6	20	4	-6	-12
COc1ccc(C(C)=O)cc1COC(=O)CCC(=O)N(CC(C)C)c1c(N)n(CC(C)C)c(=O)[nH]c1=O	-11	.	-15	6	-4	.	.
NS(=O)(=O)c1ccc(Nc2nc(-c3ccc(F)cc3)cs2)cc1	-5	-4	-5	-386	-19	.	.
CC(=O)/C=C1\OCc2cc(OCc3ccccc3)ccc21	.	.	.	20	.	.	.
Cc1ccc(C(=O)Nc2cccc(NC(=O)c3cccnc3)c2)cc1	6	38*	6	5	-13	0	-7
Cc1nc(NC(=O)c2ccco2)sc1C(=O)O	.	54*	.	-32	.	64*	-13
Cc1cccc(N(O)C(=O)Nc2cccc(Cl)c2)c1	12	26*	13	26	28	62*	-17
CC(C)c1ccc(OCc2ccc(C(=O)NN3CCN(C)CC3)o2)cc1	9	19*	11	18	2	18*	-13
c1ccc(N2CCN(c3nc4cc5c(cc4s3)OCO5)CC2)cc1	-2	1	-4	-2	-2	.	.
Cc1ccc(C#N)c(SCc2nnc(-c3ccc(Cl)cc3)o2)n1	-7	24*	3	-283	3	75*	75*
COc1ccc(/C=C2\CCC(C3CCCC3)C2=O)cc1OC (stereo unspecified)	-5	1	1	17	12	.	.
c1coc(CNc2nc(-c3cccs3)cs2)c1	-2	18*	-3	0	10	7	-26
CN1CCN(CC(=O)Nc2ccccc2C(F)(F)F)CC1	1	4	1	3	-10	.	.
CCOC(=O)C1(C)C=C(Nc2ccc(OC)cc2)C(=O)N1c1ccc(OC)cc1 (stereo unspecified)	0	2	-3	-324	-7	.	.
COc1cccc(C=Nc2cc(C)cc(C)c2)c1O	-1	2	8	2	-16	.	.
COc1ccc2[nH]c3nc(SC(C)C)nnc3c2c1	-10	6	24	23	5	.	.
Cc1csc(SCC(=O)c2cc(C)n(Cc3cccs3)c2C)n1	11	65*	13	21	48	85*	81*
CC(=O)N1c2ccccc2Oc2cc3ccccc3cc21	-6	21*	-5	-229	8	47*	-13
COc1ccc(NC2=C(C(C)=O)C(c3ccc(OC)cc3)C(C(C)=O)C(C)(O)C2)cc1 (stereo unspecified)	3	31*	-1	16	-13	4	1
CCc1c(C)[nH]c(C(=O)OCc2ccccc2)c1C	.	24*	.	5	.	-2	-13
O=C(Nc1cccc(-c2cn3c(n2)SCC3)c1)c1ccc2ccccc2n1	1	50*	7	6	-17	31*	-1
SMILES	SENP8 block-1	HSP90 inh	SENP7 inh	SENP8 block-2	SENP6 inh	HSP90 inh confirm	FLuc counter
Cn1c(CCC(=O)OCC(=O)NCC(F)(F)F)nc(=O)c2ccccc21	1	-2	-3	4	-7	.	.
C#CC(CC)(CC)NC(=O)/C=C/C(=O)O	4	0	0	-2	-1	.	.
CCC(=O)Nc1cccc(-c2cn3cccc(C)c3n2)c1	-11	4	-5	-102	-3	.	.
CCc1ccc(OCc2ccc(C(=O)OC)o2)cc1	41	56*	0	10	39	75*	-14
CN(CCC#N)C(=O)CSc1nnc(-c2c[nH]c3ccccc23)o1	-3	-1	10	11	5	.	.
O=C(CCl)Nc1cccc(-c2cnc3ccccc3n2)c1	-15	2	3	-48	-5	.	.
CC1=NN(c2ccccc2)C(=O)/C1=C/c1c(C)[nH]n(-c2ccc(C)cc2)c1=O	2	.	-5	.	-4	.	.
NS(=O)(=O)c1ccc(CCNC(=O)Cn2c(=O)c3cccn3c3cccnc32)cc1	-7	0	2	-53	-15	.	.
Cc1cc(C(=O)CSc2nncs2)c(C)n1Cc1ccco1	-7	22*	3	9	-8	55*	41*
CCOc1cccc2sc(Nc3nc4ccc(NC(C)=O)cc4s3)nc12	-10	-1	4	-416	-9	.	.
COc1ccc(CCN2CC(C(=O)N(C)CC(=O)Nc3ccc(Cl)c(C(F)(F)F)c3)CC2=O)cc1OC (stereo unspecified)	0	.	-1	8	7	.	.
COc1ccc(C(=O)Oc2ccc(/C=N/Nc3ccc(Cl)c(C(=O)O)c3)cc2OC)cc1	-3	46*	1	-69	4	66*	-2
COc1ccc(N2CCN(CC(O)COc3ccc(C)cc3C)CC2)cc1 (stereo unspecified)	-10	-3	-5	10	-18	.	.
O=C(Nc1ccccc1)c1cn2ccccc2n1	82*	37*	91*	28	90*	59*	41*
COc1cccc2[nH]c3c(=O)n(CCN(C)C)cnc3c12	-7	.	0	i	-10	.	.
COc1ccc(C(=O)NCCn2ccc3ccccc32)c(OC)c1	-3	38*	-5	7	-9	16	-9
COc1cccc(C(C)(O)c2nc(-c3cncnc3)cs2)c1 (stereo unspecified)	.	.	.	25	.	.	.
COCCn1c(C)c(C)c2c(NCCc3ccccc3)ncnc21	21	60*	10	-2	16	63*	63*
CCOC(=O)/C(C#N)=N/Nc1ccc(S(=O)(=O)N2CCc3ccccc32)cc1	-3	2	2	31	-5	.	.
Cc1cc(NC(=O)c2cccc(COc3ccc(Br)cc3)c2)no1	9	21*	0	4	11	64*	53*
O=C1N=C(N2CCCC2)S/C1=C\C=C\c1ccccc1	3	36*	1	-86	1	56*	54*
CCOc1ccc(-c2nc(CSCC(=O)N3CCN(C(=O)c4ccco4)CC3)c(C)o2)cc1	-5	37*	-7	11	-12	46*	-5
CC1(c2ccccc2)NC(=O)N(CC(=O)Nc2cc(C(F)(F)F)ccc2N2CCCCC2)C1=O (stereo unspecified)	.	.	.	17	.	.	.
O=C(/C=C/c1ccc(-c2ccccc2[N+](=O)[O-])o1)c1ccccc1	.	0	.	2	.	.	.
CCOc1ccc(N=C(NN)c2ccc3ccccc3n2)cc1	0	28*	1	-46	24	12	-4
